The results in this text go back to PubChem BioAssay (NCATS).

Values without a mark were called inactive. The source made the active and inactive calls. Calls come from the whole dose curve; as a rule, active = well fitted curve in the direction sought with a large enough effect; inconclusive = small, poorly fitted or top-dose-only effect, or another doubt; inactive = no such curve, though single readings can be large or run the other way.

Chain of Guanine nucleotide-binding protein G(i) subunit alpha-1 (Homo sapiens) (P63096 whole entry, looked up): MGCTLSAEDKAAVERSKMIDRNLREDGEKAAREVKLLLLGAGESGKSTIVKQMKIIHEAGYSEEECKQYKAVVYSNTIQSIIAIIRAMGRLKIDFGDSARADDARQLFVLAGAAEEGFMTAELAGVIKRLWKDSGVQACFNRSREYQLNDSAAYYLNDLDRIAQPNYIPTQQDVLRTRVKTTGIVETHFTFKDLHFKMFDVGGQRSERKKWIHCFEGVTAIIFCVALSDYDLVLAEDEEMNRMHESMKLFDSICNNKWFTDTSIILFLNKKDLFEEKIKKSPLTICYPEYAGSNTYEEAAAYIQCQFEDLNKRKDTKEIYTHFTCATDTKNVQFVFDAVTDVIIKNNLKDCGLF

The target in the assay is Guanine nucleotide-binding protein G(i) subunit alpha-1 (Homo sapiens) (UniProt P63096). The experiment in a line: qHTS Assay for Inhibitors of RGS12 GoLoco Motif Activity (Green Fluorophore) (AID 879).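 Note: 0% = labeled peptide with Gαi1 and full inhibition = labeled peptide alone without protein; negative values mean loss of peptide binding seen as reduced polarization.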 The note with it: Galphai1/FITC-RGS12 GoLoco peptide, fluorescence polarization; series mostly up to 57.1 µM; activity, negative = inhibition: at the top concentration. From the text:
Assay Overview: NIH Molecular Libraries Screening Centers Network [MLSCN] NIH Chemical Genomics Center [NCGC] MLSCN Grant: NS053754-01 Assay Provider: Siderovski, David P, University of North Carolina at Chapel Hill G-protein-coupled receptors (GPCRs) are major targets for drug discovery. The regulator of G-protein signaling (RGS)-protein family has important roles in GPCR signal transduction. RGS proteins contain a conserved RGS-box, which is often accompanied by other signaling regulatory elements. RGS proteins accelerate the deactivation of G proteins to reduce GPCR signaling; however, some also have an effector function and transmit signals. Combining GPCR agonists with RGS inhibitors should potentiate responses, and could markedly increase the agonist's regional specificity. The diversity of RGS proteins with highly localized and dynamically regulated distributions in brain makes them attractive targets for pharmacotherapy of central nervous system disorders. […] A complex of Gai1 and fluorescently labeled G-alpha-binding peptide (the "GoLoco motif") derived from RGS12 is incubated with library members. Inhibitors of the binding are detected by a decrease in the fluorescence polarization (FP) of the fluorophore. Protein was supplied by Prof. David Siderovski, University of North Carolina at Chapel Hill.
Assay Protocol: Reagents/Controls: Assay Buffer: 10 mM Tris-HCl, 150 mM NaCl, 0.1 mM GDP (prepared fresh), and 0.05% NP40 at pH 7.5. […] 10 nM FITC labeled peptide/50 nM protein in columns 1, 2, 5 - 48. Titration of unlabeled peptide control ([H][…][NH2], custom synthesized and HPLC-purified by Tufts University Core Facility) from 10 mM, then 1:2 dilution, 16-point in duplicate, pin-transferred to column 2, rows 1 to 32. Column 1 is neutral. FITC-labeled RGS12-GoLoco peptide was custom-synthesized and HPLC-purified by Michael Berne of Tufts University Assay Steps. Four uL of reagents were dispensed to 1536-well Greiner black solid-bottom plates. Compounds and controls (23 nL) were transferred via Kalypsys PinTool. The plates were incubated for 10 min at room temperature, and then read on ViewLux (Perkin-Elmer) High-throughput CCD imager using FITC polarization filter sets for the fluorescein-labeled decapeptide probe.During dispense, reagent bottles were kept submerged into 4 deg C water bath and all liquid lines were covered with aluminum foil to minimize probe and protein degradation. All screening operations were performed on a Kalypsys robotic system (Kalypsys, Inc., San Diego, CA) containing one RX-130 and two RX-90 anthropomorphic robotic arms.
Background: Quantitative high-throughput screening tests each substance at several concentrations.
In the case of `CC(C)OC(=O)C(C)(C)Oc1ccc(C(=O)c2ccc(Cl)cc2)cc1`, the “activity, negative = inhibition” value is -18.5%.
Same read-out and setting: under `CC(C)(C)c1ccc(C(O)CCCN2CCC(C(O)(c3ccccc3)c3ccccc3)CC2)cc1` (configuration not stated) stands -3.28%; under `O=C1NC(=O)C(c2ccccc2)(c2ccccc2)N1`, -12.8%.
With `CC(C)NCC(O)COc1cccc2[nH]ccc12` (configuration not stated), the “activity, negative = inhibition” value was -28%.
For the molecule `C[N+](C)(C)CC(=O)O`, the “activity, negative = inhibition” value was 1.77%.
Consider `CC1(C)CCC2=C(O1)c1ccccc1C(=O)C2=O`, for which the “activity, negative = inhibition” value was -13.6%.
On to `CCN1CCC[C@H]1CNC(=O)c1cc(S(N)(=O)=O)ccc1OC`, for which the “activity, negative = inhibition” value was -4.5%.
Regarding `O=C(O)CCc1nc(-c2ccccc2)c(-c2ccccc2)o1`, the “activity, negative = inhibition” value was -17.5%.
Still for that read-out and setting: under `NCCS` stands -5.9%; under `CCN(CC)C(=O)c1ccc(O)c(OC)c1`, -4.89%.
The same measure, in the same setting: under `CCN(CC)CCNC(=O)c1ccc(N)cc1` stands -15.1%.
In the case of `CC(=O)CCCCn1c(=O)c2c(ncn2C)n(C)c1=O`, the “activity, negative = inhibition” value is -14.5%.
Consider `CC(=O)c1ccc(S(=O)(=O)NC(=O)NC2CCCCC2)cc1`, for which the “activity, negative = inhibition” value was -11.5%.
Same read-out and setting: as for `CC1=C(/C=C/C(C)=C/C=C/C(C)=C/C(=O)Nc2ccc(O)cc2)C(C)(C)CCC1`, the figure is -22.4%; as for `CC(=O)N[C@@H](CS)C(=O)O`, -1.66%.
Regarding `NC(N)=Nc1nc(CSCC/C(N)=N/S(N)(=O)=O)cs1`, the “activity, negative = inhibition” value was -16%.
On to `C[N+](C)(C)CCCCCC[N+](C)(C)C`, for which the result was inactive.
Consider `CCN(CC)CCOC(=O)c1ccc(N)cc1`, for which the “activity, negative = inhibition” value is -18.6%.
Still for that read-out and setting: under `CCCCC1C(=O)N(c2ccccc2)N(c2ccccc2)C1=O` stands -10.3%.
Take `CCCNC(=O)NS(=O)(=O)c1ccc(Cl)cc1`: the “activity, negative = inhibition” value is -1.84%.
The same measure, in the same setting: under `CC/C(=C(\c1ccccc1)c1ccc(OCCN(C)C)cc1)c1ccccc1` stands 8.95%.
The same measure, in the same setting: under `O=C1NCC2(CCN(CCc3ccccc3)CC2)O1` stands -27.3%; under `Clc1ccc(Cn2c(CN3CCCC3)nc3ccccc32)cc1`, -17.9%.
Turning to `COc1cccc(-c2cc(=O)c3ccccc3o2)c1N`, the “activity, negative = inhibition” value was -11.8%.
As to `COc1ccccc1N1CCN(CCCNc2cc(=O)n(C)c(=O)n2C)CC1`, the “activity, negative = inhibition” value was -1.18%.
With `O=c1c(-c2ccc(O)cc2)coc2cc(O)ccc12`, the “activity, negative = inhibition” value was 2.67%.
On to `COc1ccc(Cc2nccc3cc(OC)c(OC)cc23)cc1OC`, for which the “activity, negative = inhibition” value is -9.95%.
